Measurements from PubChem BioAssay AID489008 (National Center for Advancing Translational Sciences (NCATS), 2010).
Results filed as inconclusive are left out. The source made the active and inactive calls. The call rests on the fitted dose curve; in most records, active means well fitted inhibition curve with a large enough effect; inconclusive means small, poorly fitted or top-dose-only effect; inactive means flat fitted curve, though single readings scatter.

These molecules were tested against Ferritin light chain (Equus caballus) (UniProt P02791) (assay: Confirmation Assay for Identification of Novel General Anesthetics). Settings: apoferritin 1-aminoanthracene fluorescence displacement.
Chain of Ferritin light chain (Equus caballus) (P02791 2-175 limits assumed): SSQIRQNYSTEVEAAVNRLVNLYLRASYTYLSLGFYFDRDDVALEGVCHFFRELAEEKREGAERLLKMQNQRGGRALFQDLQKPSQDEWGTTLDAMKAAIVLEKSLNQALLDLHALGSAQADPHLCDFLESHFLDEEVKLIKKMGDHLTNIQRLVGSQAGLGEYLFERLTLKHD
Procedure, shortened: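 Horse apoferritin (10 uM) pre-loaded with 1-AMA (50% saturated, PBS) exposed to compounds 10 min at room temperature; loss of 1-AMA fluorescence (380/535 nm) scaled between free and bound ligand, curves fitted with Hill equation.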
Further: nearly all actives have a fitted effect of over 40% in size.
Potency means the concentration at half of the fitted maximal effect.

Potency, active:
O=C(CSc1ccccc1)N1CCc2ccccc21 20 µM, Cc1ccc(SCC(=O)N2N=CCC2c2ccccc2)cc1 (centres undefined) 15.8 µM, Nc1nc(Cl)cc(NCCc2ccc(O)cc2)n1 14.1 µM, CC1Cc2ccccc2N1C(=O)CSc1ccccc1 (centres undefined) 14.1 µM, O=C(Cc1cccc2ccccc12)N1CCCc2ccccc21 17.8 µM, C=Cc1ccc(Cn2nc(-c3ccc(C)cc3)ccc2=O)cc1 17.8 µM, Fc1cnc(Cl)nc1NC1CCCCC1 12.6 µM, CCC1CCCCN1S(=O)(=O)Cc1ccccc1Cl (centres undefined) 15.8 µM, Cn1cc([N+](=O)[O-])c(C(=O)Nc2ccc(C3CCCCC3)cc2)n1 14.1 µM, CC1(COc2ccc(CC3SC(=O)NC3=O)cc2)CCCCC1 (centres undefined) 14.1 µM, CC1=CCC2C(=O)N(c3ccc(C)cc3)C(=O)C2C1 (centres undefined) 10 µM, Nc1nnc(SCc2ccccc2Cl)s1 14.1 µM, COc1ccccc1OCC(=O)N1CCCCCCC1 12.6 µM, CC(=O)Nc1ccc(C(=O)OCC(=O)NC2CCCCCCC2)cc1 15.8 µM, CC1CCCN(C(=O)Cc2cccc3ccccc23)C1 (centres undefined) 31.6 µM, O=C(CCC1CCCCC1)Nc1nccs1 39.8 µM, Cc1csc(SCC(=O)NC23CC4CC(CC(C4)C2)C3)n1 15.8 µM, Cc1ccc(F)c(NC(=O)CCc2ccccc2)c1 15.8 µM, Cc1ccc(OCc2cc(C(=O)NC3CCc4ccccc43)no2)cn1 (centres undefined) 17.8 µM, CC(C)CCNC(=O)CN1N=C(c2ccc(Cl)cc2)CCC1=O 5.19 µM, Nc1nnc(CCC2CCCCC2)s1 10 µM, COCCCNC(=O)Cn1nc(-c2ccc(C)cc2)ccc1=O 14.1 µM, Fc1ccccc1CNc1cc(Cl)cc(Cl)c1 14.1 µM, Cc1cccc(NC(=O)N2CCCCCC2)c1 11.2 µM, O=C(OCC(=O)C12CC3CC(CC(C3)C1)C2)c1ccccn1 14.1 µM, O=C(CC12CC3CC(CC(C3)C1)C2)Nc1nncs1 10 µM, CC1Cc2ccccc2N1C(=O)COC(=O)c1cccnc1Cl (centres undefined) 15.8 µM, COc1cccc(CNc2ccc(F)c(Cl)c2)c1 7.94 µM, Cc1ccc(CC(=O)OCC(=O)NC2CCCC(C)C2C)cc1C (centres undefined) 28.2 µM, Cc1ccc(NC(=O)N2CCCCCC2)cc1C 6.31 µM, Cc1ccccc1OCC(=O)N1CCCc2ccccc21 17.8 µM, CC1(C)CC(=O)c2c(Cc3ccccc3)noc2C1 14.1 µM, Cc1ccc(CN=C2Nc3ccccc3CS2)cc1 14.1 µM, CCN(C(=O)c1ccco1)C1C2CC3CC(C2)CC1C3 (centres undefined) 14.1 µM, CCNc1nc(C23CC4CC(CC(C4)C2)C3)cs1 7.94 µM, COc1ccccc1C1SCCN1S(C)(=O)=O (centres undefined) 20 µM, O=C(Nc1cccc(Cl)c1)C1COc2ccccc2O1 (centres undefined) 14.1 µM, Cc1ccc(C(=O)COC(=O)c2ccc(Br)o2)cc1C 15.8 µM, O=C(Nc1ccc(Br)cc1)N1CCCCCCC1 6.31 µM
